Calls of active or inactive are those of the source. The calls were made as follows: active = hit-call score of the fitted dose curve at least 0.9, where 1 is the maximum; inactive = score below 0.9.
Legend:
Details in all cases: mRNA level, 48 h; actives raise or lower the signal
[1] = read-out: Cytochrome P450 7A1 (Homo sapiens) (UniProt P22680); assay: LTEA_HepaRG_CYP7A1: Life Technologies and Expression Analysis (LTEA) Assay for Cytochrome P450 7A1 (CYP7A1) using HepaRG (AID 2283496)
Outline: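 Gene expression endpoint in human HepaRG liver cells treated for 48 h with test chemicals (up to 100 uM, 0.5% DMSO). Values come from bidirectional concentration-response fitting versus DMSO.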

[2] = read-out: Glutathione S-Transferase (GSTA2), GSTA2 (gene 2939); assay: LTEA_HepaRG_GSTA2: Life Technologies and Expression Analysis (LTEA) Assay for Glutathione S-Transferase (GSTA2) using HepaRG (AID 2283497)
Outline: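 Human HepaRG cells, plated 48 h, then exposed in serum-free induction medium for 48 h to eight half-log concentrations up to 100 uM in 0.5% DMSO, duplicate. GSTA2 mRNA by qRT-PCR, normalized to ACTB/GAPDH/POLR2A; bidirectional fit versus DMSO.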

[3] = read-out: Glutamate-cysteine ligase catalytic (GCLC), GCLC (gene 2729); assay: LTEA_HepaRG_GCLC: Life Technologies and Expression Analysis (LTEA) Assay for Glutamate-cysteine ligase catalytic (GCLC) using HepaRG (AID 2283498)
Outline: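 Differentiated human HepaRG cells, plated 48 h then switched to serum-free induction medium, were exposed in duplicate for 48 h to 8 half-log concentrations topping at 100 uM in 0.5% DMSO. GCLC mRNA was quantified by qRT-PCR against ACTB, GAPDH and POLR2A.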

[4] = read-out: Glutamate-cysteine ligase regulatory (GCLM), GCLM (gene 2730); assay: LTEA_HepaRG_GCLM: Life Technologies and Expression Analysis (LTEA) Assay for Glutamate-cysteine ligase regulatory (GCLM) using HepaRG (AID 2283500)
Outline: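 Differentiated human HepaRG cells exposed 48 h in serum-free induction medium to 8-point half-log concentrations (top 100 uM, 0.5% DMSO), in duplicate. GCLM mRNA quantified by qRT-PCR, normalized to ACTB, GAPDH, POLR2A; bidirectional fitting versus DMSO.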

[5] = read-out: Glutathione S-transferase M3 (GSTM3), GSTM3 (gene 2947); assay: LTEA_HepaRG_GSTM3: Life Technologies and Expression Analysis (LTEA) Assay for Glutathione S-transferase M3 (GSTM3) using HepaRG (AID 2283501)
Outline: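 Differentiated HepaRG cells in serum-free induction medium were exposed in duplicate for 48 h to 8 half-log concentrations up to 100 uM in 0.5% DMSO. GSTM3 mRNA was measured by TaqMan qRT-PCR, normalized to ACTB/GAPDH/POLR2A, and fitted bidirectionally versus DMSO.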

[6] = read-out: Heat shock 70 kDa protein 1 (HSPA1A), gene 3303; assay: LTEA_HepaRG_HSPA1A: Life Technologies and Expression Analysis (LTEA) Assay for Heat shock 70 kDa protein 1 (HSPA1A) using HepaRG (AID 2283502)
Outline: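 Differentiated human HepaRG cells in serum-free induction medium were exposed in duplicate for 48 h to eight concentrations (top 100 uM, half-log steps, 0.5% DMSO). HSPA1A mRNA was quantified by qRT-PCR, normalized to ACTB, GAPDH and POLR2A, and fitted bidirectionally against DMSO.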

[7] = read-out: Hypoxia-inducible factor 1-alpha (Homo sapiens) (UniProt Q16665); assay: LTEA_HepaRG_HIF1A: Life Technologies and Expression Analysis (LTEA) Assay for Hypoxia-inducible factor 1 (HIF1A) Trancription factor using HepaRG (AID 2283503)
Outline: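 HepaRG, 48 h exposure, 8-pt half-log series from 100 uM, 0.5% DMSO vehicle, duplicates. Readout: HIF1A transcript by qRT-PCR (Fluidigm array), housekeeping-normalised. Bidirectional curve fit vs DMSO baseline.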

[8] = read-out: 3-Hydroxy-3-Methylglutaryl-CoA Synthase 2 (HMGCS2), HMGCS2 (gene 3158); assay: LTEA_HepaRG_HMGCS2: Life Technologies and Expression Analysis (LTEA) Assay for 3-Hydroxy-3-Methylglutaryl-CoA Synthase 2 (HMGCS2) using HepaRG (AID 2283504)
Outline: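 Differentiated human HepaRG cells were exposed in duplicate for 48 h in serum-free induction medium to eight concentrations (top 100 uM, half-log steps, 0.5% DMSO). HMGCS2 mRNA was quantified by TaqMan qRT-PCR, normalised to ACTB, GAPDH and POLR2A, then fitted bidirectionally against DMSO.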

HGF (gene 3082) = assay: LTEA_HepaRG_HGF: Life Technologies and Expression Analysis (LTEA) Assay for Hepatocyte Growth Facto (HGF) using HepaRG (AID 2283505)
Outline: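 Differentiated human HepaRG cells in serum-free induction medium were exposed in duplicate for 48 h to eight concentrations (top 100 uM, half-log steps, 0.5% DMSO). HGF mRNA was quantified by qRT-PCR, normalized to ACTB, GAPDH and POLR2A.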

[9] = read-out: Insulin Like Growth Factor 1 (IGF1), IGF1 (gene 3479); assay: LTEA_HepaRG_IGF1: Life Technologies and Expression Analysis (LTEA) Assay for Insulin Like Growth Factor 1 (IGF1) using HepaRG (AID 2283506)
Outline: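 Differentiated human HepaRG cells were dosed for 48 h in serum-free induction medium with 0.5% DMSO, eight half-log concentrations up to 100 uM, in duplicate. IGF1 mRNA was quantified by qRT-PCR normalized to ACTB, GAPDH, POLR2A; bidirectional fitting versus DMSO.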

[10] = read-out: Intercellular Adhesion Molecule 1 (ICAM1), ICAM1 (gene 3383); assay: LTEA_HepaRG_ICAM1: Life Technologies and Expression Analysis (LTEA) Assay for Intercellular Adhesion Molecule 1 (ICAM1) using HepaRG (AID 2283507)
Outline: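 Differentiated HepaRG cells in serum-free induction medium were exposed in duplicate for 48 h to eight half-log concentrations up to 100 uM in 0.5% DMSO. Transcript levels were measured by qRT-PCR normalized to ACTB, GAPDH and POLR2A; bidirectional fits relative to DMSO.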

[11] = read-out: Insulin-like growth factor-binding protein 1 (IGFBP1), IGFBP1 (gene 3484); assay: LTEA_HepaRG_IGFBP1: Life Technologies and Expression Analysis (LTEA) Assay for Insulin-like growth factor-binding protein 1 (IGFBP1) using HepaRG (AID 2283508)
Outline: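 Differentiated human HepaRG cells in serum-free induction medium were exposed in duplicate for 48 h to eight concentrations, top 100 uM with half-log dilutions, in 0.5% DMSO. Transcript levels came from qRT-PCR normalised to ACTB, GAPDH and POLR2A, fitted bidirectionally against DMSO.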

[12] = read-out: Interleukin 6 (IL6), IL6 (gene 3569); assay: LTEA_HepaRG_IL6: Life Technologies and Expression Analysis (LTEA) Assay for Interleukin 6 (IL6) using HepaRG (AID 2283509)
Outline: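 Differentiated human HepaRG cells, plated 48 h then switched to serum-free induction medium, were exposed in duplicate for 48 h to eight half-log concentrations up to 100 uM in 0.5% DMSO. IL6 mRNA measured by qRT-PCR, normalized to ACTB/GAPDH/POLR2A.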

[13] = read-out: Interleukin 6 Receptor (IL6R), IL6R (gene 3570); assay: LTEA_HepaRG_IL6R: Life Technologies and Expression Analysis (LTEA) Assay for Interleukin 6 Receptor (IL6R) using HepaRG (AID 2283510)
Outline: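 Differentiated human HepaRG cells, plated 48 h then switched to serum-free induction medium, were dosed in duplicate for 48 h at eight half-log concentrations up to 100 uM in 0.5% DMSO. IL6R mRNA quantified by qRT-PCR, normalized to ACTB/GAPDH/POLR2A; bidirectional fit versus DMSO.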

[14] = read-out: Potassium channel subfamily K member 1 (KCNK1), KCNK1 (gene 3775); assay: LTEA_HepaRG_KCNK1: Life Technologies and Expression Analysis (LTEA) Assay for Potassium channel subfamily K member 1 (KCNK1) using HepaRG (AID 2283511)
Outline: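 Differentiated human HepaRG cells in serum-free induction medium were exposed in duplicate for 48 h to 8 half-log concentrations up to 100 uM in 0.5% DMSO. KCNK1 mRNA was measured by TaqMan qRT-PCR, normalized to ACTB, GAPDH and POLR2A, and fitted bidirectionally versus DMSO.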

[15] = read-out: Keratin 19 (KRT19), KRT19 (gene 3880); assay: LTEA_HepaRG_KRT19: Life Technologies and Expression Analysis (LTEA) Assay for Keratin 19 (KRT19) using HepaRG (AID 2283512)
Outline: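 Differentiated human HepaRG cells, plated 48 h, were exposed in duplicate for 48 h in serum-free induction medium to eight half-log concentrations up to 100 uM in 0.5% DMSO. KRT19 mRNA was quantified by qRT-PCR, normalized to ACTB, GAPDH and POLR2A, and fitted bidirectionally versus DMSO.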

[16] = read-out: JUN Transcription Factor, JUN (gene 3725); assay: LTEA_HepaRG_JUN: Life Technologies and Expression Analysis (LTEA) Assay for JUN Transcription Factor using HepaRG (AID 2283513)
Outline: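 Differentiated HepaRG cells were exposed to chemicals for 48 h in serum-free induction medium, 8 concentrations from 100 uM in half-log steps, 0.5% DMSO vehicle, in duplicate. JUN mRNA was quantified by TaqMan qRT-PCR, normalized to ACTB, GAPDH, POLR2A.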

[17] = read-out: Lipase C (LIPC), LIPC (gene 3990); assay: LTEA_HepaRG_LIPC: Life Technologies and Expression Analysis (LTEA) Assay for Lipase C (LIPC) using HepaRG (AID 2283514)
Outline: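 Differentiated human HepaRG cells in serum-free induction medium were exposed in duplicate for 48 h to eight concentrations (top 100 uM, half-log steps, 0.5% DMSO). LIPC mRNA was quantified by TaqMan qRT-PCR, normalized to ACTB, GAPDH and POLR2A, with bidirectional fitting versus DMSO.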

[18] = read-out: Lipoprotein lipase (LPL), LPL (gene 4023); assay: LTEA_HepaRG_LPL: Life Technologies and Expression Analysis (LTEA) Assay for Lipoprotein lipase (LPL) using HepaRG (AID 2283515)
Outline: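 Differentiated human HepaRG cells in serum-free induction medium were exposed in duplicate for 48 h to eight half-log concentrations (top 100 uM) in 0.5% DMSO. LPL mRNA was quantified by TaqMan qRT-PCR, normalized to ACTB, GAPDH and POLR2A.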

[19] = read-out: growth arrest and DNA damage 45 (GADD45G), GADD45G (gene 10912); assay: LTEA_HepaRG_GADD45G: Life Technologies and Expression Analysis (LTEA) Assay for growth arrest and DNA damage 45 (GADD45G) using HepaRG (AID 2283499)
Outline: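 Differentiated human HepaRG cells in serum-free induction medium were exposed for 48 h to 8 half-log concentrations up to 100 uM in 0.5% DMSO, in duplicate. GADD45G mRNA was measured by TaqMan qRT-PCR, normalised to ACTB, GAPDH and POLR2A, and fitted bidirectionally against DMSO.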

Hypoxia-inducible factor 1-alpha (Homo sapiens), sequence (Q16665 whole entry, looked up): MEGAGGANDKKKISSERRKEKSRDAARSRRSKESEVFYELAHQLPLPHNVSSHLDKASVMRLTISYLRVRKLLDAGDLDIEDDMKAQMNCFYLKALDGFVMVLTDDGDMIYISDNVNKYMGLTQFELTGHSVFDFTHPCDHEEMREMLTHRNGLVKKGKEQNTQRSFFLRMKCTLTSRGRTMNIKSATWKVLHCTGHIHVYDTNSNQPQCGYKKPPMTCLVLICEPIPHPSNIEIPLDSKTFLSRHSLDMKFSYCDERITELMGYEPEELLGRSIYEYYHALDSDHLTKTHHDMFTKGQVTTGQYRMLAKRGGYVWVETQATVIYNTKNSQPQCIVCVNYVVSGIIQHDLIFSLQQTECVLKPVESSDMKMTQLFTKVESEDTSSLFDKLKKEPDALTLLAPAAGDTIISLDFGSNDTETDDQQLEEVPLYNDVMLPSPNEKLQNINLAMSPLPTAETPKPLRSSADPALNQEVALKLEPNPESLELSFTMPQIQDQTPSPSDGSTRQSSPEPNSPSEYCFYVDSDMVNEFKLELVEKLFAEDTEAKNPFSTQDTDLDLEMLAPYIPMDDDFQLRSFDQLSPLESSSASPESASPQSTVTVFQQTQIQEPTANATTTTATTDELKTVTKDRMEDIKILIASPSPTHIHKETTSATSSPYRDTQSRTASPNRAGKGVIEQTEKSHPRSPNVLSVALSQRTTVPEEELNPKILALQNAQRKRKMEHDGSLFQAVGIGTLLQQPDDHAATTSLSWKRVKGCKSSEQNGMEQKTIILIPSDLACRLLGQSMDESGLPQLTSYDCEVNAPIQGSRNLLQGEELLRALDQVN

For `CC(C)Oc1cc(-n2nc(C(C)(C)C)oc2=O)c(Cl)cc1Cl`, the AC50 [1] was 33.3 µM (active), the AC50 [2] was 80.8 µM (active) and the AC50 [3] was 86.2 µM (active). For the same compound, the AC50 [4] was 50 µM (active), the outcome [5] was “inactive” and the outcome [6] was “inactive”. For the same compound, the outcome [7] was “inactive”, the AC50 [8] was 61.9 µM (active) and the outcome (HGF (gene 3082)) was “inactive”. The AC50 [9] was 28.7 µM (active), the outcome [10] was “inactive” and the AC50 [11] was 76.8 µM (active). The outcome [12] was “inactive”, the outcome [13] was “inactive” and the outcome [14] was “inactive”. For the same compound, the AC50 [15] was 50 µM (active), the outcome [16] was “inactive” and the AC50 [17] was 50 µM (active). The AC50 [18] was 85.5 µM (active).
For `CC1COC(Cn2cncn2)(c2ccc(Oc3ccc(Cl)cc3)cc2Cl)O1` (centres undefined), the AC50 [1] was 13.8 µM (active), the AC50 [2] was 19.7 µM (active) and the outcome [3] was “inactive”. For the same compound, the AC50 [19] was 12.2 µM (active), the outcome [4] was “inactive” and the outcome [5] was “inactive”. For the same compound, the AC50 [6] was 87.2 µM (active), the AC50 [7] was 11.6 µM (active) and the AC50 [8] was 11.7 µM (active). The outcome (HGF (gene 3082)) was “inactive”, the AC50 [9] was 12.1 µM (active) and the AC50 [10] was 26.2 µM (active). For the same compound, the AC50 [11] was 19 µM (active), the AC50 [12] was 31.9 µM (active) and the outcome [13] was “inactive”. The AC50 [14] was 33.1 µM (active), the AC50 [15] was 12.9 µM (active) and the AC50 [16] was 62.4 µM (active). For the same compound, the AC50 [17] was 12 µM (active) and the AC50 [18] was 12.4 µM (active).

From PubChem BioAssay (EPA / NIEHS)
